“And” between values parts separate entries of the source, which are not always exact repeats. Identical values can stand only once. Some compounds were tested as several samples or in several runs, with calls that do not always agree. The source made the active and inactive calls. The calls were made as follows: active = hit-call score of the fitted dose curve at least 0.9, where 1 is the maximum; inactive = score below 0.9.
The molecules below were run on Vascular cell adhesion molecule 1 (VCAM1), VCAM1 (gene 7412) (assay: BSK_LPS_VCAM1: BioMAP Diversity Plus: LPS Assay for Vascular cell adhesion molecule 1 (VCAM1) Biomarker Activity (AID 2283086)). Conditions: primary human HUVEC with PBMC; actives raise or lower the signal.
Experimental: BSK_LPS is a cell-based, multiplexed-readout assay that uses umbilical vein endothelium and peripheral blood mononuclear cells, a human vascular primary cell co-culture, with measurements taken at 24 hours after chemical dosing in a 96-well plate.BSK_LPS_VCAM1 is an assay component measured in the BSK_LPS assay. It measures VCAM-1 antibody related to regulation of gene expression using ELISA technology.Data from the assay component BSK_LPS_VCAM1 was analyzed into 1 assay endpoint. This assay endpoint, BSK_LPS_VCAM1, was analyzed with bidirectional fitting relative to DMSO as the negative control and baseline of activity. Using a type of binding reporter, gain or loss-of-signal activity can be used to understand changes in the signaling as they relate to the gene VCAM1. Furthermore, this assay endpoint can be referred to as a primary readout, because this assay has produced multiple assay endpoints where this one serves a signaling function. To generalize the intended target to other relatable targets, this assay endpoint is annotated to the cell adhesion molecules intended target family, where the subfamily is Immunoglobulin CAM.
The levels of cell surface (or secreted, indicated by the prefix "s") biomarker endpoints were measured by ELISA. Overt cytotoxicity to cells in confluent adherent cultures (all systems other than the BT system) was assessed by measuring total protein levels using sulforhodamine B (SRB) staining in parallel cultures at the time of biomarker measurements, indicated as SRB endpoints. For proliferation assays for adherent cell types, individual cell types are cultured at sub-confluence and relative cell numbers quantified by SRB staining at time points optimized for each system (48 h: 3C and CASM3C systems; 72 h: BT and HDF3CGF systems; 96 h: SAg system). SRB was performed by staining cells with 0.1% SRB after fixation with 10% TCA and reading wells at 560 nm.Viability and proliferation of PBMC (T cells) was quantified by Alamar Blue reduction for the SAg and BT systems. For PBMC viability (referred to as PBMC Cytotoxicity within the assay endpoint names), cells were plated (75,000/well in a 96-well plate) and then chemical samples added for 1 h before addition of activators, SEB and TSST-1 (20 ng/mL final concentration each). Cells were incubated for 90 h. Then, Alamar Blue (20 uL/well) (Invitrogen, Cat DAL1100) was added for 6 h, and the plates were read with a fluorescence microplate reader at 546/580 nm (excitation/emission). For PBMC proliferation, cells were plated and activated as above but incubated for only 16 h prior to addition of Alamar Blue. Plates were read after 6 h.
For `Nc1ccc([N+](=O)[O-])cc1O`, the outcome was “inactive”. `CCO[Si](CCC(F)(F)C(F)(F)C(F)(F)C(F)(F)C(F)(F)C(F)(F)F)(OCC)OCC` was tested, and the outcome was “inactive”. `OCC(F)(F)C(F)(F)C(F)(F)C(F)(F)C(F)(F)C(F)F` was tested, and the outcome was “inactive”. `CCCCOCCOCCOC(=O)CCCCC(=O)OCCOCCOCCCC` was tested, and the outcome was “inactive”. For `O=C(O)C(F)(F)C(F)(F)C(F)(F)C(F)(F)C(F)(F)C(F)(F)C(F)(F)C(F)(F)C(F)(F)C(F)(F)C(F)(F)C(F)(F)C(F)(F)F`, the outcome was “inactive”. With `OCCCC(F)(F)C(F)(F)C(F)(F)C(F)(F)C(F)(F)C(F)(F)C(F)(F)F` the AC50 was 51.4 µM (active) and 43.6 µM (active). In the case of `O=C(Cl)C(F)(F)C(F)(F)C(F)(F)C(F)(F)C(F)(F)C(F)(F)C(F)(F)C(F)(F)F`, the AC50 was 30 µM (active) and 40.7 µM (active) and 45.5 µM (active). In the case of `CC(=O)Nc1ccc(N=Nc2cc(C)ccc2O)cc1`, the AC50 was 5.06 µM (active). In the case of `C=C(C)C(=O)OCCC(F)(F)C(F)(F)C(F)(F)C(F)(F)C(F)(C(F)(F)F)C(F)(F)F`, the outcome was “inactive”. `O=P(O)(O)OCCC(F)(F)C(F)(F)C(F)(F)C(F)(F)C(F)(F)C(F)(F)F` was tested, and the outcome was “inactive”. With `O=S(=O)(OCCOC(F)(F)F)C(F)(F)F` the outcome was “inactive”. For `O[Si](c1ccccc1)(c1ccccc1)c1ccccc1`, the outcome was “inactive”. `FC(F)(F)C(F)(F)C(F)(F)N(C(F)(F)C(F)(F)C(F)(F)F)C(F)(F)C(F)(F)C(F)(F)F` was tested, and the outcome was “inactive”. With `FC(F)(F)C(F)(F)C(F)(F)C(F)(F)C(F)(F)C(F)(F)C(F)(F)C(F)(F)F` the outcome was “inactive”. `CCCCNc1ccccc1` was tested, and the outcome was “inactive”. For `FC(F)(F)C(F)(F)C(F)(F)C(F)(F)C(F)(F)C(F)(F)C(F)(F)C(F)(F)CCS`, the outcome was “inactive”. `Cc1ccc(S(=O)(=O)OCC(F)(F)C(F)(F)C(F)(F)C(F)(F)C(F)(F)C(F)F)cc1` was tested, and the outcome was “inactive”. With `O=C(O)C(F)(F)C(F)(F)C(F)(F)C(F)(F)C(F)(F)C(F)(F)C(F)(F)C(F)(F)Cl` the AC50 was 30 µM (active) and the outcome was “inactive”. For `OCC(F)(F)C(F)(F)C(F)(F)C(F)F`, the outcome was “inactive”. For `FC(F)(F)C(F)(F)C(F)(F)CI`, the outcome was “inactive”. `FC(F)(I)C(F)(F)C(F)(F)C(F)(F)I` was tested, and the outcome was “inactive”. `C=C(C)C(=O)OCC(F)(F)C(F)(F)C(F)(F)F` was tested, and the outcome was “inactive”. `CO[Si](OC)(c1ccccc1)c1ccccc1` was tested, and the outcome was “inactive”. With `C=CC/C=C/C/C=C/C/C=C/C` the outcome was “inactive”. `COC(=O)CCC(F)(F)C(F)(F)C(F)(F)C(F)(F)F` was tested, and the outcome was “inactive”. With `O=C(O)C=C(C(F)(F)F)C(F)(F)F` the AC50 was 10.5 µM (active) and 10.2 µM (active). In the case of `O=C(O)C(F)(F)C(F)(F)F`, the outcome was “inactive”. For `O=C(O)C(F)(F)C(F)(F)C(F)(F)F`, the outcome was “inactive”. In the case of `O=C(O)C(F)(F)C(F)(F)C(F)F`, the outcome was “inactive”. In the case of `C=CC(F)(F)C(F)(F)C(F)(F)C(F)(F)C(F)(F)C(F)(F)C(F)(F)C(F)(F)C=C`, the outcome was “inactive”. `FC(F)(F)C(F)(F)C(F)(F)C(F)(F)C(F)(F)C(F)(F)C(F)(F)Br` was tested, and the outcome was “inactive”. For `C=CC(=O)OCC(F)(F)C(F)(F)C(F)(F)C(F)(F)COC(=O)C=C`, the AC50 was 16.6 µM (active) and 16.4 µM (active). `O=S(=O)(O)C(F)(F)C(F)(F)C(F)(F)C(F)(F)C(F)(F)C(F)(F)C(F)(F)F` was tested, and the outcome was “inactive”. `CCc1ccc(C(c2ccc(CC)cc2)C(Cl)Cl)cc1` was tested, and the AC50 was 27.2 µM (active). `OCCCC(F)(F)C(F)(F)C(F)(F)F` was tested, and the outcome was “inactive”. For `CCCCCCCCCCCCCCCC[N+](C)(C)Cc1ccccc1`, the AC50 was 3.77 µM (active). In the case of `O=C(O)C(F)(OC(F)(F)C(F)(OC(F)(F)C(F)(OC(F)(F)C(F)(F)C(F)(F)F)C(F)(F)F)C(F)(F)F)C(F)(F)F` (stereo not given), the outcome was “inactive”. In the case of `FC(F)(F)C(F)(F)C(F)(F)C(F)(F)C(F)(F)C(F)(F)CC1CO1` (stereo not given), the outcome was “inactive”. `FC(F)(F)C(F)(F)CNCC(F)(F)C(F)(F)F` was tested, and the outcome was “inactive”.
